Measurements reported in PubChem BioAssay (NCATS).
Records with an inconclusive call do not appear. Where a call stands in place of a potency, no number is given. Calls of active or inactive are those of the source. Unless noted, the call rests on the fitted dose curve; in most records, active means well fitted inhibition curve with a large enough effect in the repeat runs; inconclusive means weak or mixed curves; inactive means flat fitted curve, though single readings scatter.

Tested on: not listed separately
Assay: A High-Content qHTS Against Drug Library for the Identification of Small Molecules that Inhibit DYT1 Early Onset Primary Dystonia-Associated Cell Pathology (AID 1645839; calls by dose curve)
Details: HEK293 Flp-In EGFP-delE TorsinA, punctate imaging, 48 h; series mostly up to 46.1 µM
Procedure, shortened: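 Readout: %pathology, the punctate EGFP-TorsinA distribution from imaging, as the primary channel and cell count as the toxicity counterscreen. HEK293 Flp-In cells expressing delE TorsinA were induced with tetracycline and treated with compound for 48 h.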
Potency means the concentration at half of the fitted maximal effect.

Structure (SMILES) | Potency
CN1C[C@H]2c3ccccc3Oc3ccc(Cl)cc3[C@@H]2C1 | 11.2 µM (active)
CC[C@]1(O)C[C@@H]2CN(CCc3c([nH]c4ccccc34)[C@@](C(=O)OC)(c3cc4c(cc3OC)N(C)[C@H]3[C@@](O)(C(=O)OC)[C@H](OC(C)=O)[C@]5(CC)C=CCN6CC[C@]43[C@@H]65)C2)C1 | inactive
OC[C@@H](O)[C@H](O)[C@H](O)[C@@H](O)CO | inactive
O=c1[nH]cnc2c1ncn2[C@H]1CC[C@@H](CO)O1 | inactive

Target: Cytochrome P450 2D6 (Homo sapiens) (UniProt P10635)
Sequence (P10635 whole entry, looked up): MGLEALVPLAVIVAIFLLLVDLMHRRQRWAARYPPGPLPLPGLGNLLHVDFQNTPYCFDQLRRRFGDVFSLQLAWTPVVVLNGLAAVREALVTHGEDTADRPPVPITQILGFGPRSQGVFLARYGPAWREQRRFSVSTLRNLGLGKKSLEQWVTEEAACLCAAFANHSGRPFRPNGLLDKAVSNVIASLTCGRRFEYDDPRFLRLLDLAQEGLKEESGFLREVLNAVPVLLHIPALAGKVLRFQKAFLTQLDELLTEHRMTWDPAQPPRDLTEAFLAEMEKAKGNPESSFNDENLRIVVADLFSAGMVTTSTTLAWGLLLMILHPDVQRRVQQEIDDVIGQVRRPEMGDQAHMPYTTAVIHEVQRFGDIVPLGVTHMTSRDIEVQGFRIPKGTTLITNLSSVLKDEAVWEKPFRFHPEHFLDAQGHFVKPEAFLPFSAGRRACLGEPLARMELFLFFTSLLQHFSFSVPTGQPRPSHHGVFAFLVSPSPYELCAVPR
Assay: Cytochrome P450 family 2 subfamily D member 6 (CYP2D6) small molecule antagonists: luciferase biochemical (cell-free) qHTS assay (AID 1645840); further: nearly all actives have a fitted effect of over 55% in size
Details: P450-Glo CYP2D6 enzyme, luciferin luminescence, 1 h; series mostly up to 57.4 µM
Procedure, shortened: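 P450-Glo luminescent screen: recombinant CYP2D6 enzyme–proluciferin substrate mix preincubated with compound 10 min at room temperature, then NADPH regeneration added for 1 h at room temperature. Detection reagent added for 20 min; luciferin light read as relative luminescence units.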

Structure (SMILES) | Potency
Cn1c(N2CCCCS2(=O)=O)nc(C(=O)NCc2ccc(F)cc2)c(O)c1=O | inactive
CC(C)C(=O)Nc1ncc(-c2cc(C(F)F)nn2-c2c(Cl)cccc2Cl)s1 | 10.7 µM (active)
CN1C[C@H]2c3ccccc3Oc3ccc(Cl)cc3[C@@H]2C1 | 0.0062 µM (active)
Clc1ccc(-c2nc3sccn3c2C=NOCc2ccc(Cl)c(Cl)c2)cc1 | inactive
CC(C)n1nc(-c2ccc3oc(N)nc3c2)c2c(N)ncnc21 | inactive
OC[C@@H](O)[C@H](O)[C@H](O)[C@@H](O)CO | inactive
NC(=O)c1cccc(-c2cc(Nc3ccc(OC(F)(F)F)cc3)ncn2)c1 | 26.8 µM (active)
COC1CCC(N(C(=O)C2CCC(C)CC2)c2cc(C3=CCCCC3)sc2C(=O)O)CC1 (stereo not given) | inactive
CC(C)(C)Cn1c(N)nc2ccc(-c3[nH]c(C(C)(C)C)nc3-c3ccc(F)cc3)nc21 | 15.1 µM (active)
CC(C)(Cc1ccc2ccccc2c1)NC[C@@H](O)COc1cccc(Cl)c1C#N | 0.379 µM (active)
CC1(C)Cc2c(sc(NC(=S)NC(=O)c3ccccc3)c2C(=O)O)CO1 | inactive
